# Experimental data as given in paper PMC7862700, “An all-to-all approach to the identification of sequence-specific readers for epigenetic DNA modifications on cytosine”.
# Legend:
# Assay in all cases: DAPPL (digital affinity profiling via proximity ligation, sequencing); 10 mM Tris-HCl pH 7.5, 50 mM NaCl, 1 mM DTT, 4% glycerol, room temperature, 30 min; GST-TFs on glutathione beads, 16-mer random dsDNA library, 0.1% formaldehyde crosslink after washing; high values mean tight binding
# Conditions in all cases: protein: recombinant; tags: N-terminal GST; dsDNA, one strand shown
# ETV1 = ETV1 (Homo sapiens, UniProt P50549 1-477)
# Sequence of ETV1 (P50549 whole entry, the tested form may be a part): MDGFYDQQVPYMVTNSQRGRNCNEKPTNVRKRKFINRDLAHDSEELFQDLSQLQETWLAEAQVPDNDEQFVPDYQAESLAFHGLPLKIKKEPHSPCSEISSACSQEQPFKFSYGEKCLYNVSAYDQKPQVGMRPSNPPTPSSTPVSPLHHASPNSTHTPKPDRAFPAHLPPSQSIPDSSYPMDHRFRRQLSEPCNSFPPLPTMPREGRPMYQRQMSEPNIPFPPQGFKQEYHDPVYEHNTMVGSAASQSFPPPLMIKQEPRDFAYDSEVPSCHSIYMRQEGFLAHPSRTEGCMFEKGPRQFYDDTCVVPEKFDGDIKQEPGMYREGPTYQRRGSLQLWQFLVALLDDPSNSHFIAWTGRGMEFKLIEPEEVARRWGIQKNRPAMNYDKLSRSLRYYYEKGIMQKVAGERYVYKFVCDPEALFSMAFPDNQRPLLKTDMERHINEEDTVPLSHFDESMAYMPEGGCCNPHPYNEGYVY
# Summary of the method: (§1)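 Human transcription factors were made in yeast as GST fusions, captured on glutathione beads and barcoded with DNA. With a tag-only sample included, the pool was incubated with 200 nmole of a random double-stranded 16-mer DNA library in Tris/NaCl/DTT/glycerol buffer at room temperature for 30 min, then crosslinked with 0.1% formaldehyde after washing, ligated by proximity, amplified and sequenced. For binding signal, each hexamer's read frequency for a factor is divided by its frequency for the tag-only sample.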
# ERF = target: T1, ERF (Homo sapiens, UniProt P50548 1-548)
# T1 sequence: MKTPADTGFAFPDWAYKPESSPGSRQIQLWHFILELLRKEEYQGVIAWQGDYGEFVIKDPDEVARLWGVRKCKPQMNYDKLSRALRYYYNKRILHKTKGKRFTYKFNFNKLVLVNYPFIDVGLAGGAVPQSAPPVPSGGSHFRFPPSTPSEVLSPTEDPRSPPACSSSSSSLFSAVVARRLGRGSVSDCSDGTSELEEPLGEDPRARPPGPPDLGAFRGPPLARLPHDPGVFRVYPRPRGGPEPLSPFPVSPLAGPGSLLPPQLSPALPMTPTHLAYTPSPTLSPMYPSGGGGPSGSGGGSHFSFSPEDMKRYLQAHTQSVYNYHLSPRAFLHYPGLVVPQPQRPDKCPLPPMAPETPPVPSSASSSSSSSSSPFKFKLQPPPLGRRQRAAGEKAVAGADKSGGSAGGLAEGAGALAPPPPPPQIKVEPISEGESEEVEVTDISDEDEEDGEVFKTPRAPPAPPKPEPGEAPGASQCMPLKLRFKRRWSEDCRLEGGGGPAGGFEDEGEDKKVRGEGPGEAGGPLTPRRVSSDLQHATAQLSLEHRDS
# Summary of the method: as §1
# ETV3L = target: T2, ETV3L (Homo sapiens, UniProt Q6ZN32 1-361)
# T2 sequence: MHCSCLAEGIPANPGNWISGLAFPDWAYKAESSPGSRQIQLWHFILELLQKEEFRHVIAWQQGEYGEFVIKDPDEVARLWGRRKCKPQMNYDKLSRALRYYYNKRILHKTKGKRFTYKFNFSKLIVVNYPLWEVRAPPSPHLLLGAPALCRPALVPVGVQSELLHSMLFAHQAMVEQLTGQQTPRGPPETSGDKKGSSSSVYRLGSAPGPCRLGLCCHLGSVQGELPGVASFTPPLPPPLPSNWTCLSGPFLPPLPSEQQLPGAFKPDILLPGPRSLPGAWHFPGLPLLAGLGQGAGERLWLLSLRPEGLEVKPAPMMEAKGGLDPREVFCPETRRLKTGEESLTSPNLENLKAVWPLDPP
# Summary of the method: as §1
# ETS2 = target: T3, ETS2 (Homo sapiens, UniProt P15036 1-469)
# T3 sequence: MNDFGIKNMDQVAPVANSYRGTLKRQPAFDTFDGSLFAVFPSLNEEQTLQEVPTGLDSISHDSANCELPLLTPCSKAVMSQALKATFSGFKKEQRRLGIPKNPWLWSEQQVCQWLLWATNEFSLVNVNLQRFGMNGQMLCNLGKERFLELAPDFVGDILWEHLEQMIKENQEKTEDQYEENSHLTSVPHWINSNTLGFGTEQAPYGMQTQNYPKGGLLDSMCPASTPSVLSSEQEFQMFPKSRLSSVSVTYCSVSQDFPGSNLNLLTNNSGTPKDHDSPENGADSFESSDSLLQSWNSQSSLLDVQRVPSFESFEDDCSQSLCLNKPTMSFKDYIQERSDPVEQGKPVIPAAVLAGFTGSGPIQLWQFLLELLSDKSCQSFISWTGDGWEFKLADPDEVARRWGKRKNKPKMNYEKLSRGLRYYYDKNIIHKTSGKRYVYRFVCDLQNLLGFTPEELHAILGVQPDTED
# Summary of the method: as §1
# SPDEF = target: T4, SPDEF (Homo sapiens, UniProt O95238 1-335)
# T4 sequence: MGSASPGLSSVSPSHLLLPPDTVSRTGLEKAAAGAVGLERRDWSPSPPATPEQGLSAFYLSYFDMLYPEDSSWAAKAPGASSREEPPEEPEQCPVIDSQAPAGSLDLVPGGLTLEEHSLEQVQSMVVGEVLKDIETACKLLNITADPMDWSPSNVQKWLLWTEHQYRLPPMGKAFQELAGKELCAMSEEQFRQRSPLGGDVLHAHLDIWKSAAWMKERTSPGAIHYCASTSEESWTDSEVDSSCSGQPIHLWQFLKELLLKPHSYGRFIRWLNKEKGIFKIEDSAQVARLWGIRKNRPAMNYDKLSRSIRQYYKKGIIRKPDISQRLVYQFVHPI
# Summary of the method: as §1
# ETV7 = target: T5, ETV7 (Homo sapiens, UniProt Q9Y603 1-341)
# T5 sequence: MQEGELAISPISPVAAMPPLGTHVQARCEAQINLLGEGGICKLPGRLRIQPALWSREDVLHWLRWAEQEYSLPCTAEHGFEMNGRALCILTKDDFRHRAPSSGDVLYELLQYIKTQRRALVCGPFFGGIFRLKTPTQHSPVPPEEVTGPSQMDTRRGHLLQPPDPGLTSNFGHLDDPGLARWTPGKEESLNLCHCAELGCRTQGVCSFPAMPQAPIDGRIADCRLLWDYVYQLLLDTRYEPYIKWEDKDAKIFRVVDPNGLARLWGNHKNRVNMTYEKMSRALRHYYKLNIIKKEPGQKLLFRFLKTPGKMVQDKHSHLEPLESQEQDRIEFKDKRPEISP
# Summary of the method: as §1
# ELF5 = target: T6, ELF5 (Homo sapiens, UniProt Q9UKW6-2 1-255)
# T6 sequence: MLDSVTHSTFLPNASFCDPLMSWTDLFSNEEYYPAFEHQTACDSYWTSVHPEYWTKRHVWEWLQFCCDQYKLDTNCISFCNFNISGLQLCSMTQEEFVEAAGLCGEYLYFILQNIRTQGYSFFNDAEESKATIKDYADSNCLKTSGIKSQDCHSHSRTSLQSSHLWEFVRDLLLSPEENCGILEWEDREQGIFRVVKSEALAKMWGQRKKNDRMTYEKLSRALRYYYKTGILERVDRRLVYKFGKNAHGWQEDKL
# Summary of the method: as §1
# ETV3 = target: T7, ETV3 (Homo sapiens, UniProt P41162-2 1-143)
# T7 sequence: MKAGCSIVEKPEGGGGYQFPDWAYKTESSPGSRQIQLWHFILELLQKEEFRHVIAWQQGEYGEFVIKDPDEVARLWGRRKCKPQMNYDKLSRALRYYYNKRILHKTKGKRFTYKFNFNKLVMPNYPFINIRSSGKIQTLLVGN
# Summary of the method: as §1
# ETV6 = ETV6 (Homo sapiens, UniProt P41212 1-452)
# Sequence of ETV6 (P41212 whole entry): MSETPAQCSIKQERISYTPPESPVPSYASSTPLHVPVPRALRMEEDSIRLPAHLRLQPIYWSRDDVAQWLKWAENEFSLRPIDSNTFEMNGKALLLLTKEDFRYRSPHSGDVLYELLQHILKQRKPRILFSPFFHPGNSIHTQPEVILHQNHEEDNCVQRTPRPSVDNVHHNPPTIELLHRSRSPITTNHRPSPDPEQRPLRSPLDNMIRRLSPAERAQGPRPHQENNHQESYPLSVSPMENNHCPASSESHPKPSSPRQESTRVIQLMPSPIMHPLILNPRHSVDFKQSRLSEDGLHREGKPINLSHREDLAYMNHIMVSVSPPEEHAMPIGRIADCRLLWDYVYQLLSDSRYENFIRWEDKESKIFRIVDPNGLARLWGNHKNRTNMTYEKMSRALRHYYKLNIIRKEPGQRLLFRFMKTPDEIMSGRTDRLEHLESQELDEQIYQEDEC
# Summary of the method: as §1
sequence,measurement,setting,value
CCTTCC,binding signal,ETV1,"2.55 fold enrichment (6-mer frequency, TF over GST control)"
same,binding signal,ERF,"2.26 fold enrichment (6-mer frequency, TF over GST control)"
same,binding signal,ETV3L,"2.48 fold enrichment (6-mer frequency, TF over GST control)"
same,binding signal,ETS2,"2.41 fold enrichment (6-mer frequency, TF over GST control)"
same,binding signal,SPDEF,"2.44 fold enrichment (6-mer frequency, TF over GST control)"
same,binding signal,ETV7,"2.45 fold enrichment (6-mer frequency, TF over GST control)"
same,binding signal,ELF5,"3.65 fold enrichment (6-mer frequency, TF over GST control)"
same,binding signal,ETV3,"2.88 fold enrichment (6-mer frequency, TF over GST control)"
same,binding signal,ETV6,"2.74 fold enrichment (6-mer frequency, TF over GST control)"
